Compound activity from PubChem BioAssay.
Shown are actives, neighbours in structure and some others; about 3% of the full set was active somewhere.
KDM5B inhibitor: KDM5B demethylase inhibition | actives 2.6% (n = 220,000) | KDM5B demethylase, FDH-coupled NADH fluorescence (FDH is formaldehyde dehydrogenase) | Potency, µM (series often up to 57.7 µM), hits mostly inhibitors | Q9UGL1; note: nearly all actives have a fitted effect of over 70% in size
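Coupled FDH/NAD⁺ fluorescence readout. KDM5BΔAP 200 nM final; compound titration, 10 min RT preincubation; substrate mix 12.5 µM H3K4me3, 25 µM 2-OG, 50 µM Fe(II), 100 µM ascorbate, 0.25 mM NAD⁺, 0.25 U/mL FDH; ΔRFU over 30 min.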
SNCA viab count: counter-screen for SNCA expression inhibitors: cell viability | HEK-293-SNCA-luc viability, GF-AFC fluorescence, 24 h | Potency, µM (series often up to 57.1 µM), usual class: cytotoxic | actives 0.12% (n = 150,000) | AID 1671193; note: nearly all actives have a fitted effect of over 30% in size
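Cytotoxicity counterscreen: after 24 h compound treatment of genome-edited SNCA-luciferase HEK-293 cells, live-cell protease substrate GF-AFC read by fluorescence after 30 min; activity scaled between DMSO (0%) and medium-only (-100%), curves Hill-fitted.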
IP6K1 inhibitor: IP6K1 kinase inhibition; Q92551; activity change, % (series mostly up to about 58 µM); actives 0.81% (n = 140,000); AID 1645851; IP6K1 kinase, ADP-Glo luminescence, 2 h; hits give low values; in the data active = activity change below about -25%
Target sequence (Q92551 whole entry, looked up): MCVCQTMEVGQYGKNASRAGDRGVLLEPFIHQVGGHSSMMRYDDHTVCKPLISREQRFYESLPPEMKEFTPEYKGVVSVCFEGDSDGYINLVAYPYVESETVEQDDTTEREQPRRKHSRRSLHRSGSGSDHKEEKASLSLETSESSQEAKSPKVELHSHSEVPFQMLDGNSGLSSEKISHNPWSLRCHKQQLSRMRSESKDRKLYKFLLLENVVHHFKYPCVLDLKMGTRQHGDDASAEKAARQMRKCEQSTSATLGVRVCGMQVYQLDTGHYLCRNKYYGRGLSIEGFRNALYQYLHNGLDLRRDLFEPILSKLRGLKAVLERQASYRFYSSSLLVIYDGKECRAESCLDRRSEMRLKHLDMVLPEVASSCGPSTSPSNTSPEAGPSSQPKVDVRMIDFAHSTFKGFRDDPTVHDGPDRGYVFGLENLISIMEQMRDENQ
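ADP-Glo luminescence measures ADP made by human IP6K1 during a 2 h RT reaction with ATP/IP6 (mix at 1.3 mM/130 uM); top library doses 57.5 and 19.1 uM final.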
SNCA expr inhib: reduces expression of the alpha-synuclein gene. HEK-293 SNCA-luciferase knock-in, luminescence, 24 h. Potency, µM (titrated, usually from 57.2 µM), hits mostly inhibitors. actives 0.17% (n = 140,000); note: nearly all actives have a fitted effect of over 45% in size
IP6K1 conf: confirmation of human IP6K1 inhibitors; Potency, µM (doses to about 49 µM), most hits filed as inhibitors; actives 13% (n = 1,200); recombinant IP6K1 kinase, ADP-Glo luminescence, 2 h; shares compounds with IP6K1 inhibitor; AID 1645852; note: nearly all actives have a fitted effect of over 65% in size
Numbers stand for hits; . = inactive; ? = inconclusive; / = no result given; ! = repeats disagree; [ ] = another dose, or the depositor's remark. Unless noted, calls come from the whole dose curve; as a rule, active = well fitted curve in the direction sought with a large enough effect; inconclusive = small, poorly fitted or top-dose-only effect, or another doubt; inactive = no such curve, though single readings can be large; an effect the other way counts as inactive or inconclusive.

SMILES | KDM5B inhibitor | SNCA viab count | IP6K1 inhibitor | SNCA expr inhib | IP6K1 conf
Nc1nc(Nc2cccc(Cl)c2)sc1C(=O)c1ccc(F)cc1 | . | . | -27 | . | .
C[C@@H](NC(=O)NC(C)(C)C)c1onc(-c2ccc(F)cc2)c1C(=O)O | . | . | . | ? | /
CCOC(=O)c1ccc(NC2SC(=O)N(Cc3cccc(C(=O)O)c3)C2=O)cc1 (stereo not given) | . | . | -46 | . | ?
CC(C)Cn1c(/C=C/c2ccc(F)cc2)nc2ccccc21 | ? | . | . | . | /
COC(=O)[C@@H]1Cc2c([nH]c3ccccc23)[C@H]2C[C@@H](N3CCOCC3)C[C@@H](c3ccc(OC(F)(F)F)cc3)N21 | ? | . | . | . | /
CC1(CNc2ccccc2)COc2ccc(C(=O)NCCc3cnc[nH]3)cc2N1 (stereo not given) | ? | . | -40 | . | ?
O=C(Nc1nc2cccc(-c3ccc(CN4CCS(=O)(=O)CC4)cc3)n2n1)C1CC1 | / | ? | . | . | .
CC(C)=C(/C(=C/CS(=O)(=O)c1ccc(C)cc1)S(=O)(=O)c1ccc(Br)cc1)S(=O)(=O)c1ccc(Br)cc1 | . | / | / | / | /
CC(C)CC(NC(=O)C1=NNC(=O)CC1)c1nnc2n1CCNCC2 (stereo not given) | . | . | -39.7 | . | .
COc1ccc(OC)c([S+](=O)([O-])c2nnn3c2nc(N2CCOCC2)c2ccccc23)c1 | . | . | . | . | /
CCn1c2ccccc2c2cc(CN3CCN(Cc4ccccc4C)CC3)ccc21 | ? | . | -28.4 | . | .
O=C(O)/C=C/c1cccc([N+](=O)[O-])c1 | . | / | / | / | /
CC(=O)c1cccc(NC(=O)Nc2nnc(N3CCCC3)s2)c1 | . | . | -38 | . | .
O=C(NCc1ccc2c(c1)CCN2C(=O)c1ccncc1)c1ccccc1F | . | . | -30 | . | .
Cn1c(=O)c2c(n3c4ccccc4nc13)NC(=O)CC2c1ccccc1F (stereo not given) | ? | . | -28 | . | .
Cc1nc2ccccc2n1CCC(=O)N1C[C@@H](C)[C@](O)(C(C)C)C1 | . | . | -37.1 | . | .
CCOc1ccc(NC(=O)CN(c2ccc(Cl)cc2C)S(=O)(=O)c2ccccc2)cc1 | . | . | -25 | ? | .
O=C(COC(=O)CCNS(=O)(=O)c1ccccc1)Nc1cc(Cl)ccc1Cl | . | / | / | / | /
COc1ccc(-c2cccc(C(=O)N3CCN(C(=O)Nc4ccc(Cl)cc4)CC3)c2)nn1 | / | / | . | / | /
O=C(O)C[C@@H]1CCN(C(=O)c2ccco2)C[C@@H]1CC1=NCCc2ccccc21 | ? | . | . | . | /
CC(=O)Nc1ccc(NC(=O)C2c3ccccc3C(=O)N(C3CCCC3)C23CCCC3)cc1 (stereo not given) | ? | . | . | . | /
COc1cccc(-c2ncc3c(n2)OCCN(c2ccccc2)C3=O)c1 | 28µM | . | -27 | ? | ?
COc1ccc(CCNC(=O)C2CCCN(Cc3cccc(-c4cccc(C)c4)c3)C2)cc1 (stereo not given) | / | . | . | . | /
COc1ccc(NC(=O)C2=CC(c3ccco3)=NS(=O)(=O)N2C)cc1 | . | . | -30 | . | .
O=C(Cc1ccc(F)cc1)N1CCN(c2ncnc3c2nnn3-c2ccc(F)cc2)CC1 | . | / | / | / | /
SMILES | KDM5B inhibitor | SNCA viab count | IP6K1 inhibitor | SNCA expr inhib | IP6K1 conf
CCN1CC2(CCN(C(=O)c3cnc4c(O)cccn4c3=O)CC2)OC1=O | 32µM | ? | -27 | . | .
Cc1ccc(NC(=O)C2Cc3ccc(C)cc3S2)cc1 (stereo not given) | . | / | / | / | /
Cc1ccc(Cn2c(-c3cccc(Cl)c3)nc(C)c(CCO)c2=O)cc1 | ? | . | . | . | /
Cc1cc(C(=O)N2CCCC(c3nc(C4CCOCC4)no3)C2)n(C)n1 (stereo not given) | . | . | . | . | /
Cn1ccnc1C(O)c1cc2n(n1)CCN(C/C=C/c1ccccc1)C2 (stereo not given) | . | . | . | . | /
Cc1cccc(CN2CCc3nc(N4CCN(c5ccccn5)CC4)ncc3C2)c1 | ? | . | -27 | . | ?
CC(Oc1ccccc1)C(=O)Nc1ccccc1C(=O)OCc1cc(=O)n2nc(C3CC3)sc2n1 (stereo not given) | . | . | -27 | . | .
Cc1ccc(CNC(=O)c2nc(S(=O)(=O)Cc3ccccc3C)ncc2Cl)cc1 | . | / | / | / | /
O=C1COc2ccc(-c3ccccc3)nc2CN1Cc1ccc(F)cc1 | . | . | . | . | /
O=C(O)c1ccc(Cc2ccccc2)o1 | . | / | / | / | /
CN(C)c1ccc(NC(=O)c2cc(-c3ccccc3C(F)(F)F)nc3c2cnn3C)cc1 | / | / | . | / | /
Cc1cc(-n2c(C)nc3ccccc3c2=O)ccc1NC(=O)c1ccc(C)c([N+](=O)[O-])c1 | . | . | -25 | . | .
O=C(O)c1cc(-c2ccccc2CO)cc(S(=O)(=O)N2CCCCCC2)c1 | . | . | -30 | . | .
CCC(C)NC(=O)C1CCCN(Cc2cccc(-c3ccsc3)c2)C1 (stereo not given) | / | / | . | / | /
COc1ccc(-c2[nH]ncc2CNC(=O)C2NCCc3[nH]cnc32)cc1 (stereo not given) | ? | . | . | . | /
C[C@@H]1COC(Nc2ccc3ncnc(Nc4ccc(OCc5nccs5)c(Cl)c4)c3c2)=N1 | / | ? | -34 | . | ?
c1ccc(Nc2cc3c(cn2)NCCN(Cc2ccc4[nH]ccc4c2)C3)cc1 | 32µM | ? | -30 | . | .
COc1ccccc1N1CCN(C(=O)c2noc(-c3ccc(C)cc3)n2)CC1 | . | . | . | . | /
CN(CCNC(=O)c1cc2ccccc2oc1=O)c1ccccc1 | . | / | / | / | /
COc1ccccc1NC(=O)C1=C(C)Nc2nc3ccccc3n2C1c1cccc(Br)c1 (stereo not given) | ? | . | -26 | . | .
COc1cccc(-c2nc3cc4c(cc3cc2CN2CCCOCC2)OCO4)c1OC | 28µM | . | -35 | . | .
CN1CCN(c2cc(N3CC[C@H](CO)[C@H](O)C3)nc(N)n2)CC1 | . | . | . | . | /
CCN1CCN(Cc2ccc(NC(=O)c3ccc(C)c(/C=C/c4cnc5[nH]ccc5c4OC)c3)cc2C(F)(F)F)CC1 | / | 24µM | -39 | / | 4.6µM
CCc1nc2ccccc2n1CCCCOc1ccccc1C | ? | . | -30 | ? | .
Oc1cccc(Nc2ncnc3sc4c(c23)CCCC4)c1 | ? | . | -28 | . | ?
SMILES | KDM5B inhibitor | SNCA viab count | IP6K1 inhibitor | SNCA expr inhib | IP6K1 conf
CCCCn1nc(C(=O)N(C)Cc2ccccc2N2CCCCC2)c2ccccc2c1=O | . | / | / | / | /
C=CCNC1=C2C[C@@H](C)C[C@H](OC)[C@@H](O)[C@@H](C)C=C(C)[C@H](OC(N)=O)[C@@H](OC)C=CC=C(C)C(=O)NC(=CC1=O)C2=O | / | . | / | ? | /
OC1CC(c2cc(NCCCn3ccc4ccccc43)ncn2)C1 (stereo not given) | . | . | -34 | . | .
COc1ccc(F)cc1-c1cccc(C(=O)NCC(=O)NCc2ccc3c(c2)OCO3)c1 | / | / | . | / | /
O=C(Nc1cc(F)ccc1F)c1cc2nc(-c3ccco3)cc(C(F)(F)Cl)n2n1 | ? | . | -26 | . | .
O=C(NCC1CC1)C1CCN(c2nccc(Nc3ccccc3Cl)n2)CC1 | / | .[12.5 µM] | . | . | /
COCCN1CC(C)(C)CN(C(=O)c2ccc(OC)cc2)CC1=O | / | / | . | / | /
COC(=O)c1c(SCC(=O)Nc2cc(C)cc(C)c2)[nH]c2ccccc2c1=O | . | . | -47 | . | ?
